# Paper PMC7862700, “An all-to-all approach to the identification of sequence-specific readers for epigenetic DNA modifications on cytosine”
# Assays:
# Assay in all cases: DAPPL (digital affinity profiling via proximity ligation, sequencing); 10 mM Tris-HCl pH 7.5, 50 mM NaCl, 1 mM DTT, 4% glycerol, room temperature, 30 min; GST-TFs on glutathione beads, 16-mer random dsDNA library, 0.1% formaldehyde crosslink after washing; high values mean tight binding
# FEV = target: T1, FEV (Homo sapiens, UniProt Q99581 1-238); conditions: protein: recombinant; tags: N-terminal GST; dsDNA, one strand shown
# T1 sequence: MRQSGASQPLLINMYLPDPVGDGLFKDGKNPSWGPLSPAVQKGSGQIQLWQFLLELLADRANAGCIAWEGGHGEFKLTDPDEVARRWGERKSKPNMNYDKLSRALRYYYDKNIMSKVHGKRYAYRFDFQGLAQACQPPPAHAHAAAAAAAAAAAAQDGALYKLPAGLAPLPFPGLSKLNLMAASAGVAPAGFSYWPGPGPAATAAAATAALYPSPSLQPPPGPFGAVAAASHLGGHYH
# Outline: (§1)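 Human transcription factors fused to GST were expressed in yeast, captured on glutathione beads, given DNA barcodes and pooled with a GST-only negative control. Pools were incubated with 200 nmole of a 16-mer random double-stranded DNA library in Tris/NaCl/DTT/glycerol buffer at room temperature for 30 min. They were then washed, crosslinked with 0.1% formaldehyde, proximity-ligated (BsaI/T4 ligase, 1 h, 37 °C), PCR-amplified and sequenced on an Illumina NextSeq500. Binding signal is each 6-mer's read frequency for a factor divided by its frequency for the GST control.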
# ETV5 = ETV5 (Homo sapiens, UniProt P41161 1-510); conditions: protein: recombinant; tags: N-terminal GST; dsDNA, one strand shown
# Outline: as §1
# HSF1 = HSF1 (Homo sapiens, UniProt Q00613 1-529); conditions: protein: recombinant; tags: N-terminal GST; chain copies: 3; dsDNA, one strand shown
# Outline: as §1
# SPIC = target: T2, SPIC (Homo sapiens, UniProt Q8N5J4 1-248); conditions: protein: recombinant; tags: N-terminal GST; dsDNA, one strand shown
# T2 sequence: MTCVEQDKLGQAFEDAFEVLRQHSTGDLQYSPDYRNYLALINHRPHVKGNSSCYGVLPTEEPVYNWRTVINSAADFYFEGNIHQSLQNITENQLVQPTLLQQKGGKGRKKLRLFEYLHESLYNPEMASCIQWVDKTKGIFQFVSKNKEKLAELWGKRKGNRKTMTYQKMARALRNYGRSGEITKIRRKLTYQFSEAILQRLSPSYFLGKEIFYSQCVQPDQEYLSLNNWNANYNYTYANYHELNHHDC
# Outline: as §1
# ELF4 = ELF4 (Homo sapiens, UniProt Q99607 1-663); conditions: protein: recombinant; tags: N-terminal GST; dsDNA, one strand shown
# Outline: as §1
# ELK4 = target: T3, ELK4 (Homo sapiens, UniProt P28324-2 1-405); conditions: protein: recombinant; tags: N-terminal GST; dsDNA, one strand shown
# T3 sequence: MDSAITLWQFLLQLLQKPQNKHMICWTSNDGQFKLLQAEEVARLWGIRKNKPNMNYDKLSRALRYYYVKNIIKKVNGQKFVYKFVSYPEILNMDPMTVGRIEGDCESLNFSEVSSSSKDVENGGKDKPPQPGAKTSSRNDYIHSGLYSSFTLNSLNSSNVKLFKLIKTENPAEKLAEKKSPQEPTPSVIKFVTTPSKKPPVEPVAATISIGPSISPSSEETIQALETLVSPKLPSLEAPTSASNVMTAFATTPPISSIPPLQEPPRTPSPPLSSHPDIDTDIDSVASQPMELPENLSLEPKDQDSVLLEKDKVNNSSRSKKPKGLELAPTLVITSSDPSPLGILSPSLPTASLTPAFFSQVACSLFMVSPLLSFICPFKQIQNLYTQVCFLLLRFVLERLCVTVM
# Outline: as §1
# ETV2 = target: T4, ETV2 (Homo sapiens, UniProt O00321 1-342); conditions: protein: recombinant; tags: N-terminal GST; dsDNA, one strand shown
# T4 sequence: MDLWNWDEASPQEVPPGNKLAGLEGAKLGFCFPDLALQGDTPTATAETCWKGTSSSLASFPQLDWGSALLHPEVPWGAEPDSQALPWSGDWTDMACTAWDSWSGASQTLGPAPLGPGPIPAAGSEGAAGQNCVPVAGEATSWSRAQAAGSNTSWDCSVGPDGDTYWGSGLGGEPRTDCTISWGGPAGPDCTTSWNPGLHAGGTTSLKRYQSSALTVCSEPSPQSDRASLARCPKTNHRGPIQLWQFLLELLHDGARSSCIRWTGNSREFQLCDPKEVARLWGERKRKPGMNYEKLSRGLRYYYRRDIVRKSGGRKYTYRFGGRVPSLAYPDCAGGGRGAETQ
# Outline: as §1
# ELF3 = target: T5, ELF3 (Homo sapiens, UniProt P78545 1-371); conditions: protein: recombinant; tags: N-terminal GST; dsDNA, one strand shown
# T5 sequence: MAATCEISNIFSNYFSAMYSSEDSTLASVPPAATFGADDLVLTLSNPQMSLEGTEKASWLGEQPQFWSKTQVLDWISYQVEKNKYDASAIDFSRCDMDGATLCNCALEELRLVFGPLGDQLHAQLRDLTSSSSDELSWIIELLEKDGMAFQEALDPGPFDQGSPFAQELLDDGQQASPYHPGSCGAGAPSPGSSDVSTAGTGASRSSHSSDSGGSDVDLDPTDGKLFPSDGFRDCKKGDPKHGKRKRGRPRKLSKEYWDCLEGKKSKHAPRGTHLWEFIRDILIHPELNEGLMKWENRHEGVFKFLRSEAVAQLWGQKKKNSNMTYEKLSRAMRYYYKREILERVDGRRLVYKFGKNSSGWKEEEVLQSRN
# Outline: as §1
# CRX = CRX (Homo sapiens, UniProt O43186 1-299); conditions: protein: recombinant; tags: N-terminal GST; dsDNA, one strand shown
# Outline: as §1
# ETV1 = ETV1 (Homo sapiens, UniProt P50549 1-477); conditions: protein: recombinant; tags: N-terminal GST; dsDNA, one strand shown
# Outline: as §1
# ERF = target: T6, ERF (Homo sapiens, UniProt P50548 1-548); conditions: protein: recombinant; tags: N-terminal GST; dsDNA, one strand shown
# T6 sequence: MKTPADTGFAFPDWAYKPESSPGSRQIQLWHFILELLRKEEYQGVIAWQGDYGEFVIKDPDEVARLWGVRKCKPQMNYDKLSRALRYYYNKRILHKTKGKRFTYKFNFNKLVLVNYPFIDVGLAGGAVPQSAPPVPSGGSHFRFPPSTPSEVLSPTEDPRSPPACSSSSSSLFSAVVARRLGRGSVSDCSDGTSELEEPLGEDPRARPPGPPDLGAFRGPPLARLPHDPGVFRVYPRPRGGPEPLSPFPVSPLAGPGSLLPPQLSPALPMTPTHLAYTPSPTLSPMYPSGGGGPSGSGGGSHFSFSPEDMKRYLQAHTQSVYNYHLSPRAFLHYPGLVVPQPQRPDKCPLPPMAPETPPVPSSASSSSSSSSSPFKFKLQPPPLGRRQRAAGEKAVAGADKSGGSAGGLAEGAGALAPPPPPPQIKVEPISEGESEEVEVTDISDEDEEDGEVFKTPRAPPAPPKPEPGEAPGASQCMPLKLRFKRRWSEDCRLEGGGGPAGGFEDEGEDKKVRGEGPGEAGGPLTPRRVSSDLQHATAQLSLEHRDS
# Outline: as §1
# ETV3L = target: T7, ETV3L (Homo sapiens, UniProt Q6ZN32 1-361); conditions: protein: recombinant; tags: N-terminal GST; dsDNA, one strand shown
# T7 sequence: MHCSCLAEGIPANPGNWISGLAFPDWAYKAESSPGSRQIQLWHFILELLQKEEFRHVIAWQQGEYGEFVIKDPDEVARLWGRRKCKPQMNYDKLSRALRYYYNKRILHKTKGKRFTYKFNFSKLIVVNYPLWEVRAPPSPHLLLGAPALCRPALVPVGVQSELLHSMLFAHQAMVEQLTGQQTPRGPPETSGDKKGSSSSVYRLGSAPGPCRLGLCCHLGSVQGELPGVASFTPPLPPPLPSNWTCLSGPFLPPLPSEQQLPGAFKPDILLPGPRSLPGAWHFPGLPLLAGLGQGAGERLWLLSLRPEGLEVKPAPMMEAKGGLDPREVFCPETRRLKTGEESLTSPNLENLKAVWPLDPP
# Outline: as §1
# ETS2 = target: T8, ETS2 (Homo sapiens, UniProt P15036 1-469); conditions: protein: recombinant; tags: N-terminal GST; dsDNA, one strand shown
# T8 sequence: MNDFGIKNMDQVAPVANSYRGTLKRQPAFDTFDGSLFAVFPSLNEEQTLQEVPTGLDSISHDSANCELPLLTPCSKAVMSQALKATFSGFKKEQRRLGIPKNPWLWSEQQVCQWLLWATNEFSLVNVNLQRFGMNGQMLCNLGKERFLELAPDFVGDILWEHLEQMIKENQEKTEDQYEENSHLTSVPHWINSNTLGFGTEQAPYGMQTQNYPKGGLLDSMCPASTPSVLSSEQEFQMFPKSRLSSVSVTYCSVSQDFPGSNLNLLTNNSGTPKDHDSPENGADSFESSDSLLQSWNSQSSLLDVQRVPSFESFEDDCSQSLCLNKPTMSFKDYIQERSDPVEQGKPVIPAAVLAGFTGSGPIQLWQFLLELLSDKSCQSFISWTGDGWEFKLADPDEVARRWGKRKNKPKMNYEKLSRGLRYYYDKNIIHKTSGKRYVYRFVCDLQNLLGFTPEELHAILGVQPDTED
# Outline: as §1
# SPDEF = target: T9, SPDEF (Homo sapiens, UniProt O95238 1-335); conditions: protein: recombinant; tags: N-terminal GST; dsDNA, one strand shown
# T9 sequence: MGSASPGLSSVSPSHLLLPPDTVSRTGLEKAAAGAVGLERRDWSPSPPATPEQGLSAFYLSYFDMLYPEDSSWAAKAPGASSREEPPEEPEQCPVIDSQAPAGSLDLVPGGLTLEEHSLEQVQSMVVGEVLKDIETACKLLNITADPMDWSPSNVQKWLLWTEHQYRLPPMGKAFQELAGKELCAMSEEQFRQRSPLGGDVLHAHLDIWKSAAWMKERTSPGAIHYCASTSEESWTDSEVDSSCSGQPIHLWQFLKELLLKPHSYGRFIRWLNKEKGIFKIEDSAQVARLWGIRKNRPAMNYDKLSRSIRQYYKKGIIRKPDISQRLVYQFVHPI
# Outline: as §1
# ETV7 = target: T10, ETV7 (Homo sapiens, UniProt Q9Y603 1-341); conditions: protein: recombinant; tags: N-terminal GST; dsDNA, one strand shown
# T10 sequence: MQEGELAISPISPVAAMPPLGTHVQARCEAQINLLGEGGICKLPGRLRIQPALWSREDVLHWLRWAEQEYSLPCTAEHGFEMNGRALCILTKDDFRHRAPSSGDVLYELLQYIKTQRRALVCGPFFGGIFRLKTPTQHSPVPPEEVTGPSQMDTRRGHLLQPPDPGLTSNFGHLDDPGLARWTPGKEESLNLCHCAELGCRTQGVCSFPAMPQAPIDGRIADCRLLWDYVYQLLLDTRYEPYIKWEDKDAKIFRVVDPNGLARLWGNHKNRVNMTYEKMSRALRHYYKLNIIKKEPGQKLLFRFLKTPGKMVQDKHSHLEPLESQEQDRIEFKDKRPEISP
# Outline: as §1
# ELF5 = target: T11, ELF5 (Homo sapiens, UniProt Q9UKW6-2 1-255); conditions: protein: recombinant; tags: N-terminal GST; dsDNA, one strand shown
# T11 sequence: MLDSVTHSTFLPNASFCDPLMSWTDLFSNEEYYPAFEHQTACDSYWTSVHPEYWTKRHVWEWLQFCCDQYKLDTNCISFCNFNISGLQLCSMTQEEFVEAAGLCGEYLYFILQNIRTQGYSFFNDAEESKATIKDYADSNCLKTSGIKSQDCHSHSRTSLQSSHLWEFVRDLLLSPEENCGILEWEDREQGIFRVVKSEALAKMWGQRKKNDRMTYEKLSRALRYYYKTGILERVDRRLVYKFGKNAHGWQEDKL
# Outline: as §1
# ETV3 = target: T12, ETV3 (Homo sapiens, UniProt P41162-2 1-143); conditions: protein: recombinant; tags: N-terminal GST; dsDNA, one strand shown
# T12 sequence: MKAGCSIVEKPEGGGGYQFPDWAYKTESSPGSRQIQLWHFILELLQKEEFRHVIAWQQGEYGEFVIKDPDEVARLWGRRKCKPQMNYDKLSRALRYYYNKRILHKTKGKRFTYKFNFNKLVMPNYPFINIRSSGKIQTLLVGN
# Outline: as §1
# ETV6 = ETV6 (Homo sapiens, UniProt P41212 1-452); conditions: protein: recombinant; tags: N-terminal GST; dsDNA, one strand shown
# Outline: as §1
# Sequence of ELF4 (Q99607 whole entry): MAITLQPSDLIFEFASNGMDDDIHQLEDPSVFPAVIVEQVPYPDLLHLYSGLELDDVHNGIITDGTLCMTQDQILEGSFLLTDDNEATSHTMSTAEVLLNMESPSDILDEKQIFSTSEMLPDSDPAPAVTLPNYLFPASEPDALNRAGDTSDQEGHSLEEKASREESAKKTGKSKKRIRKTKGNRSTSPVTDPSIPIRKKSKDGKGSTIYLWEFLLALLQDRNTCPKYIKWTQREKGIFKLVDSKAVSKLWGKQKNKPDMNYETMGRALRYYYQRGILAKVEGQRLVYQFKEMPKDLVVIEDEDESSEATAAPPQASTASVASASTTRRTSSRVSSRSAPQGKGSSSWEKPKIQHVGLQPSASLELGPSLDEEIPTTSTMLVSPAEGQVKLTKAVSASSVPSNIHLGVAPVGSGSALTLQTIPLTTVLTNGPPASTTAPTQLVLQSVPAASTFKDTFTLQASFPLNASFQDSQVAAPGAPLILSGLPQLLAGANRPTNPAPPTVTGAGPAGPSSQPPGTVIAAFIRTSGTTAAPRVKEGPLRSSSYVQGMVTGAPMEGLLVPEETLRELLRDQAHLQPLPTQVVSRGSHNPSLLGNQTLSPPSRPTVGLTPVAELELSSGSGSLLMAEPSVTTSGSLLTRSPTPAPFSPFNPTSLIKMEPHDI
# Sequence of CRX (O43186 whole entry): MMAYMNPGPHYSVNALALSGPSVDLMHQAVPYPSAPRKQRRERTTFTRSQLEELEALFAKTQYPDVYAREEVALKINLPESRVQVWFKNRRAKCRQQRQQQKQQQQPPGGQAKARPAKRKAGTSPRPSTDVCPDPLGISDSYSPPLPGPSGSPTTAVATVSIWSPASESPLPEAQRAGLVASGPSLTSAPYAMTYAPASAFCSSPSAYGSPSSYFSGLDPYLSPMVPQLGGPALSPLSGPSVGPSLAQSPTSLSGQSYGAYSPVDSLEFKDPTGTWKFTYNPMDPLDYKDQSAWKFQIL
# Sequence of ETV6 (P41212 whole entry): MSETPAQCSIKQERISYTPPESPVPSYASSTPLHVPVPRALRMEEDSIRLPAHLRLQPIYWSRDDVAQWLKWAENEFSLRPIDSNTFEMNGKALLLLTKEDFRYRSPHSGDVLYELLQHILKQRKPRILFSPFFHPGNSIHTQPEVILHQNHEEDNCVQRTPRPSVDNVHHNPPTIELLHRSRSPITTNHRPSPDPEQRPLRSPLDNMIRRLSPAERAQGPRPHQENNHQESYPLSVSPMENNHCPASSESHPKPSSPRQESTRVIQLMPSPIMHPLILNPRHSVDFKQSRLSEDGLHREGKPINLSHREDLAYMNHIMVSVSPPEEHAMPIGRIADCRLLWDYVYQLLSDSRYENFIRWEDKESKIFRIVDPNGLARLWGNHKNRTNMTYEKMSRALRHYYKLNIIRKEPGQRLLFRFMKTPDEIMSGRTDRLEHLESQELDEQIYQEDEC
# Sequence of HSF1 (Q00613 whole entry): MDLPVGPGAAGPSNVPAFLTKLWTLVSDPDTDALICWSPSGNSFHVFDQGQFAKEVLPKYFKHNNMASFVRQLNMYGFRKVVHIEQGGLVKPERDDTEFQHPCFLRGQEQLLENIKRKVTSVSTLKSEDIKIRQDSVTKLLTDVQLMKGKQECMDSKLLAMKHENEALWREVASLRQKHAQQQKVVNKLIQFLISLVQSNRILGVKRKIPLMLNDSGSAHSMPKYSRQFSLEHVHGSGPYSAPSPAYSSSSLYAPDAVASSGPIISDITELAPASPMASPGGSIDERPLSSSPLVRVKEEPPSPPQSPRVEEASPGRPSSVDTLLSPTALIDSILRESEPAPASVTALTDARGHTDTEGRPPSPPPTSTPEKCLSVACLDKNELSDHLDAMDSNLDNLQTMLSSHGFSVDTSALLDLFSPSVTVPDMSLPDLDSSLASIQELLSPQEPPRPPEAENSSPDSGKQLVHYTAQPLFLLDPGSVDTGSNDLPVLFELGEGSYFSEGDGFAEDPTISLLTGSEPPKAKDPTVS
# Sequence of ETV1 (P50549 whole entry): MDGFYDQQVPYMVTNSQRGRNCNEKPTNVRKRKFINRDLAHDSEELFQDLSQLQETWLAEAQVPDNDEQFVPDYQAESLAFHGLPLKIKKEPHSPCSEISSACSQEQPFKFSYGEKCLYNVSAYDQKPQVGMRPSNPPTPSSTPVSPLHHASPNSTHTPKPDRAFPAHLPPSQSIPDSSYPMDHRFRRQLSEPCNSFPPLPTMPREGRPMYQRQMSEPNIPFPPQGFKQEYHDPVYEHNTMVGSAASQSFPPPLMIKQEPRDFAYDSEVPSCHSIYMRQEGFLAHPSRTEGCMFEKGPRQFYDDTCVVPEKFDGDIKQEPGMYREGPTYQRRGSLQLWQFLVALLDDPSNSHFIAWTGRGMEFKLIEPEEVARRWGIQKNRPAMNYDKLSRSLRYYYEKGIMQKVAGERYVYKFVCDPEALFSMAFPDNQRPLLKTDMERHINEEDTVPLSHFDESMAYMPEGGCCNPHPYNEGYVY
# Sequence of ETV5 (P41161 whole entry): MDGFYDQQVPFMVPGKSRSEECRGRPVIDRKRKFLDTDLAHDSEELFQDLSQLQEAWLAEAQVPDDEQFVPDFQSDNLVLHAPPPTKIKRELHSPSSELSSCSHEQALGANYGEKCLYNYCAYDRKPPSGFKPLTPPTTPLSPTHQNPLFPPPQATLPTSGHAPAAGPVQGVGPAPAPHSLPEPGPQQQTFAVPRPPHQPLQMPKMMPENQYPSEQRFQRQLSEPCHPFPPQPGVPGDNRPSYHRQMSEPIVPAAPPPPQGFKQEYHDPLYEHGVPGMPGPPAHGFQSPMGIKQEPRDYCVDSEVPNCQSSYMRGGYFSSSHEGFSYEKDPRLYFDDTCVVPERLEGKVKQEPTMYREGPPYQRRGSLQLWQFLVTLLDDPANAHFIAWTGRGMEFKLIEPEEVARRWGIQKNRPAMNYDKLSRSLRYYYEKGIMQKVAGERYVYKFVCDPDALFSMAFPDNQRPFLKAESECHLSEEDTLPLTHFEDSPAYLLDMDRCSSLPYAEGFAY
sequence,measurement,setting,value
TGTTCT,binding signal,FEV,"1.28 fold enrichment (6-mer frequency, TF over GST control)"
same,binding signal,ETV5,"1.32 fold enrichment (6-mer frequency, TF over GST control)"
same,binding signal,HSF1,"2.8 fold enrichment (6-mer frequency, TF over GST control)"
same,binding signal,SPIC,"1.45 fold enrichment (6-mer frequency, TF over GST control)"
same,binding signal,ELF4,"1.42 fold enrichment (6-mer frequency, TF over GST control)"
same,binding signal,ELK4,"1.3 fold enrichment (6-mer frequency, TF over GST control)"
same,binding signal,ETV2,"1.23 fold enrichment (6-mer frequency, TF over GST control)"
same,binding signal,ELF3,"1.38 fold enrichment (6-mer frequency, TF over GST control)"
same,binding signal,CRX,"1.45 fold enrichment (6-mer frequency, TF over GST control)"
same,binding signal,ETV1,"1.39 fold enrichment (6-mer frequency, TF over GST control)"
same,binding signal,ERF,"1.39 fold enrichment (6-mer frequency, TF over GST control)"
same,binding signal,ETV3L,"1.43 fold enrichment (6-mer frequency, TF over GST control)"
same,binding signal,ETS2,"1.18 fold enrichment (6-mer frequency, TF over GST control)"
same,binding signal,SPDEF,"1.22 fold enrichment (6-mer frequency, TF over GST control)"
same,binding signal,ETV7,"1.22 fold enrichment (6-mer frequency, TF over GST control)"
same,binding signal,ELF5,"1.37 fold enrichment (6-mer frequency, TF over GST control)"
same,binding signal,ETV3,"1.27 fold enrichment (6-mer frequency, TF over GST control)"
same,binding signal,ETV6,"1.37 fold enrichment (6-mer frequency, TF over GST control)"
